Assay results taken from PubChem BioAssay (EPA / NIEHS).
Calls of active or inactive are those of the source. Rule for the calls: active = hit-call score of the fitted dose curve at least 0.9, where 1 is the maximum; inactive = score below 0.9.

How the values were obtained:
[1] = read-out: Interleukin-1 alpha (IL1a), IL1A (gene 3552); experiment: BSK_KF3CT_IL1a: BioMAP Diversity Plus: KF3CT Assay for Interleukin-1 alpha (IL1a) Biomarker Activity (AID 2283070); settings: primary human keratinocytes with fibroblasts; actives raise or lower the signal
Summary of the method: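 Readout is IL-1a level by ELISA, compared bidirectionally with DMSO as baseline. Cells: human keratinocytes co-cultured with foreskin fibroblasts, harvested 24 h post-dose.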

[2] = read-out: Transforming growth factor beta 1 (TGFb1), TGFB1 (gene 7040); experiment: BSK_KF3CT_TGFb1: BioMAP Diversity Plus: KF3CT Assay for Transforming growth factor beta 1 (TGFb1) Biomarker Activity (AID 2283072); settings: primary human keratinocytes with fibroblasts; actives raise or lower the signal
Summary of the method: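 ELISA quantifies TGF-b1 at 24 h post-dose in a primary human skin co-culture of keratinocytes and fibroblasts, with gain or loss judged against DMSO. Parallel SRB total-protein staining flags overt cytotoxicity.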

[3] = read-out: C-C motif chemokine 2 (Homo sapiens) (UniProt P13500); experiment: BSK_KF3CT_MCP1: BioMAP Diversity Plus: KF3CT Assay for Monocyte Chemoattractant Protein 1 (MCP1/CCL2) Biomarker Activity (AID 2283073); settings: primary human keratinocytes with fibroblasts; actives raise or lower the signal
Summary of the method: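 KF3CT skin co-culture (keratinocytes/foreskin fibroblasts), 24 h post-dose; MCP-1 by ELISA; gain/loss of signal fit bidirectionally vs DMSO baseline.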

[4] = read-out: Matrix Metallopeptidase 9 (MMP9), MMP9 (gene 4318); experiment: BSK_KF3CT_MMP9: BioMAP Diversity Plus: KF3CT Assay for Matrix Metallopeptidase 9 (MMP9) Biomarker Activity (AID 2283074); settings: primary human keratinocytes with fibroblasts; actives raise or lower the signal;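 for AC50: MMP9 protein level quantified by ELISA in the co-culture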
Summary of the method: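 Values come from bidirectional fitting relative to DMSO of MMP-9 levels, which were measured by ELISA. Measurements were taken 24 h after chemical dosing of a keratinocyte and foreskin fibroblast co-culture.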

[5] = read-out: urokinase plasminogen activator (uPA), PLAU (gene 5328); experiment: BSK_KF3CT_uPA: BioMAP Diversity Plus: KF3CT Assay for urokinase plasminogen activator (uPA) Biomarker Activity (AID 2283075); settings: primary human keratinocytes with fibroblasts; actives raise or lower the signal
Summary of the method: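 Values derive from bidirectional fitting against DMSO controls. Keratinocyte/foreskin fibroblast co-cultures received chemical; 24 h later uPA was detected by ELISA, with SRB total-protein staining in parallel wells for overt cytotoxicity.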

CD40, CD40 (gene 958) [6] = experiment: BSK_LPS_CD40: BioMAP Diversity Plus: LPS Assay for CD40 Biomarker Activity (AID 2283076); settings: primary human HUVEC with PBMC; actives raise or lower the signal
Summary of the method: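 ELISA readout of CD40 in HUVEC/PBMC co-culture (BSK_LPS system), 24 h post-dosing; bidirectional curve fit, DMSO baseline; parallel SRB total-protein staining for cytotoxicity.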

[7] = read-out: E-selectin (Homo sapiens) (UniProt P16581); experiment: BSK_LPS_Eselectin: BioMAP Diversity Plus: LPS Assay for Eselectin Biomarker Activity (AID 2283077); settings: primary human HUVEC with PBMC; actives raise or lower the signal
Summary of the method: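 ELISA readout of E-selectin, 24 h post-dose, HUVEC + PBMC co-culture (LPS system). Gain or loss of signal vs DMSO baseline, bidirectional fit.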

[8] = read-out: Interleukin-8 (IL8), CXCL8 (gene 3576); experiment: BSK_LPS_IL8: BioMAP Diversity Plus: LPS Assay for Interleukin-8 (IL8) Biomarker Activity (AID 2283078); settings: primary human HUVEC with PBMC; actives raise or lower the signal
Summary of the method: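 HUVEC + PBMC co-culture, LPS-activated; test chemicals dosed, IL-8 read by ELISA at 24 h. Bidirectional curve fit vs DMSO baseline (gain or loss of signal).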

[9] = BSK_LPS_SRB: Viability Assessment in the BioMAP Diversity Plus: LPS Assay (AID 2283079); settings: primary human HUVEC with PBMC;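 note: total protein by sulforhodamine B absorbance as a cytotoxicity measure; measured one day after compound addition; fitted in both directions against DMSO so loss or gain of signal counts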
Summary of the method: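 HUVEC + PBMC co-culture, LPS-stimulated; compound 24 h. 10% TCA fix, 0.1% SRB stain, A560. Bidirectional fit vs DMSO.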

[10] = read-out: Interleukin-1 alpha (IL1a), IL1A (gene 3552); experiment: BSK_LPS_IL1a: BioMAP Diversity Plus: LPS Assay for Interleukin-1 alpha (IL1a) Biomarker Activity (AID 2283080); settings: primary human HUVEC with PBMC; actives raise or lower the signal
Summary of the method: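 HUVEC/PBMC co-culture, LPS system; 24 h after dosing; IL-1a by ELISA; gain or loss of signal fitted bidirectionally vs DMSO baseline.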

[11] = BSK_LPS_PGE2: BioMAP Diversity Plus: LPS Assay for Prostaglandin E2 (PGE2) Biomarker Activity (AID 2283082); settings: primary human HUVEC with PBMC; actives raise or lower the signal;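 for AC50: secreted prostaglandin E2 measured by ELISA in LPS-stimulated co-culture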
Summary of the method: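 PGE2 release measured by ELISA in an LPS-activated co-culture of human umbilical vein endothelial cells and peripheral blood mononuclear cells, read at 24 h post-dosing. DMSO served as baseline for bidirectional curve fitting.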

[12] = read-out: Macrophage colony-stimulating factor (MCSF), CSF1 (gene 1435); experiment: BSK_LPS_MCSF: BioMAP Diversity Plus: LPS Assay for Macrophage colony-stimulating factor (MCSF) Biomarker Activity (AID 2283083); settings: primary human HUVEC with PBMC; actives raise or lower the signal
Summary of the method: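 HUVEC + PBMC co-culture (human primary), 24 h post-dose; M-CSF by ELISA; gain/loss of signal fitted bidirectionally vs DMSO baseline.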

[13] = read-out: Tissue Factor, F3 (gene 2152); experiment: BSK_LPS_TissueFactor: BioMAP Diversity Plus: LPS Assay for Tissue Factor Biomarker Activity (AID 2283084); settings: primary human HUVEC with PBMC; actives raise or lower the signal
Summary of the method: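 HUVEC/PBMC co-culture, LPS-activated; CD142 ELISA read 24 h post-dose; bidirectional curve fit vs DMSO negative control.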

[14] = read-out: Tumor necrosis factor (Homo sapiens) (UniProt P01375); experiment: BSK_LPS_TNFa: BioMAP Diversity Plus: LPS Assay for Tumour Necrosis Factor alpha (TNFa) Biomarker Activity (AID 2283085); settings: primary human HUVEC with PBMC; actives raise or lower the signal;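 for AC50: TNFa protein level quantified by ELISA in the co-culture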
Summary of the method: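 TNFa was quantified by ELISA in LPS-activated co-cultures of human endothelial cells and PBMC, 24 h post-dosing. Both increases and decreases versus DMSO were fitted.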

[15] = read-out: Vascular cell adhesion molecule 1 (VCAM1), VCAM1 (gene 7412); experiment: BSK_LPS_VCAM1: BioMAP Diversity Plus: LPS Assay for Vascular cell adhesion molecule 1 (VCAM1) Biomarker Activity (AID 2283086); settings: primary human HUVEC with PBMC; actives raise or lower the signal
Summary of the method: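 VCAM-1 quantified by ELISA in an LPS-activated co-culture of human endothelial cells and peripheral blood mononuclear cells, read 24 h post-treatment. Fitted in both directions versus DMSO; parallel SRB staining flags overt cytotoxicity.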

CD38, CD38 (gene 952) = experiment: BSK_SAg_CD38: BioMAP Diversity Plus: SAg Assay for CD38 Biomarker Activity (AID 2283087); settings: primary human HUVEC with PBMC; actives raise or lower the signal
Summary of the method: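 CD38 quantified by ELISA (fluorescence) in a superantigen-activated endothelial cell–PBMC co-culture at 24 h post-dose. Activity fitted in both directions relative to DMSO; parallel SRB and Alamar Blue cytotoxicity read-outs.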

CD40, CD40 (gene 958) [16] = experiment: BSK_SAg_CD40: BioMAP Diversity Plus: SAg Assay for CD40 Biomarker Activity (AID 2283088); settings: primary human HUVEC with PBMC; actives raise or lower the signal
Summary of the method: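 HUVEC/PBMC co-culture, 24 h post-dose; CD40 by ELISA, fluorescence intensity; bidirectional fit vs DMSO negative control.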

CD69, CD69 (gene 969) = experiment: BSK_SAg_CD69: BioMAP Diversity Plus: SAg Assay for CD69 Biomarker Activity (AID 2283089); settings: primary human HUVEC with PBMC; actives raise or lower the signal
Summary of the method: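 Primary human vascular co-culture (umbilical vein endothelium with peripheral blood mononuclear cells) exposed to test chemical for 24 h. CD69 levels quantified by fluorescence ELISA; DMSO served as negative control for bidirectional fitting.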

[17] = read-out: Monocyte Chemoattractant Protein-1 (MCP1), CCL2 (gene 6347); experiment: BSK_LPS_MCP1: BioMAP Diversity Plus: LPS Assay for Monocyte Chemoattractant Protein-1 (MCP1) Biomarker Activity (AID 2283081); settings: primary human HUVEC with PBMC; actives raise or lower the signal
Summary of the method: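 ELISA read-out of MCP-1 after 24 h chemical dosing of a human umbilical vein endothelial cell/peripheral blood mononuclear cell co-culture stimulated with LPS. Gain or loss of signal fitted relative to DMSO controls.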

Measured: AC50

Chain of E-selectin (Homo sapiens) (P16581 whole entry, looked up): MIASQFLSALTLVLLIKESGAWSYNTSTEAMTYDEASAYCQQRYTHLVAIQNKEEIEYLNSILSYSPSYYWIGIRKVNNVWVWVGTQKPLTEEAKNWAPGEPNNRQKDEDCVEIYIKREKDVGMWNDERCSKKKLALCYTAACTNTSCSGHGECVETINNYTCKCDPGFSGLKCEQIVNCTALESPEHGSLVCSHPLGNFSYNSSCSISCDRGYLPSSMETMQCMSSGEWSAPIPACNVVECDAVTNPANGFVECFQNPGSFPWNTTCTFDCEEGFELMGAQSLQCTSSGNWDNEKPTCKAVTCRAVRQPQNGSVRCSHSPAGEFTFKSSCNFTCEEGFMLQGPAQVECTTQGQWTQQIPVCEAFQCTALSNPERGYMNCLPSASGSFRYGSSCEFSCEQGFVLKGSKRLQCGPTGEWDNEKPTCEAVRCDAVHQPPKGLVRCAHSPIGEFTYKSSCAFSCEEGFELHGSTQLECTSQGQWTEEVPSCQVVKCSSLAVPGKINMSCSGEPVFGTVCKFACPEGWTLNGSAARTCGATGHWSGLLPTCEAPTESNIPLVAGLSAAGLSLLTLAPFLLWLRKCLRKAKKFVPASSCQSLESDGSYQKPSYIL
Chain of Tumor necrosis factor (Homo sapiens) (P01375 whole entry, looked up): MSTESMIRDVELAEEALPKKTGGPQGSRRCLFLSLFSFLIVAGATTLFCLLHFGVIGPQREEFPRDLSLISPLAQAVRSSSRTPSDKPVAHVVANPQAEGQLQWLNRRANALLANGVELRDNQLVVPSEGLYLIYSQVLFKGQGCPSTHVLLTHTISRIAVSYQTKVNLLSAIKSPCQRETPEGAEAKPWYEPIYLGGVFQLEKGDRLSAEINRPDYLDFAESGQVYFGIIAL

CCc1ccc(O)c(C(C)(C)C)c1
active: [1] 30.5 µM | [2] 33.5 µM | [3] 36.8 µM | [4] 34.7 µM | [5] 35.3 µM | [9] 32 µM | [11] 25.3 µM | [14] 36.6 µM | [15] 30.5 µM | CD38, CD38 (gene 952) 26.7 µM | CD40, CD40 (gene 958) [16] 36 µM
inactive: CD40, CD40 (gene 958) [6] | [7] | [8] | [10] | [12] | [13] | CD69, CD69 (gene 969)

OC[C@H]1O[C@@](CO)(O[C@H]2O[C@H](CO)[C@@H](O)[C@H](O)[C@H]2O)[C@@H](O)[C@@H]1O
not listed: [10] | [17]
inactive: all other assays above

O=C(NO)C1(NS(=O)(=O)c2ccc(Oc3ccc(F)cc3)cc2)CCOCC1
active: [14] 3.97 µM
not listed: [10]
inactive: all other assays above

C[C@]12C=CC(=O)C=C1CC[C@H]1[C@@H]3C[C@@H](O)[C@](O)(C(=O)CO)[C@@]3(C)C[C@H](O)[C@@]12F
active: [14] 0.557 µM
not listed: [10]
inactive: all other assays above

c1ccc2ncccc2c1
not listed: [10] | [17]
inactive: all other assays above

FC(F)(F)C(F)(F)C(F)(F)C(F)(F)C(F)(F)C(F)(F)I
not listed: [2] | [10] | [17]
inactive: all other assays above

Cc1cccc(O)c1C
not listed: [10] | [17]
inactive: all other assays above
